From PubChem BioAssay

experiment: PSAC antagonists in infected red cells, primary screen, cell-based, P. falciparum Indochina, OD700, 18 h (AID 1157); conditions: P. falciparum Indochina infected erythrocytes, osmotic lysis OD700, 18 h; higher = more signal, called active from +8 up or from −8 down

z-score, inactive:
[N-]=[N+]=NCc1ccccc1[C@@H]1OC(c2ccc(OCCCO)cc2)=N[C@]1(CCS(=O)(=O)c1ccccc1)C(=O)O 0.716
CC1CC/C=C\[C@H]2OC34C=CCN(c5ccc(Cl)cc5)C(=O)[C@H]3N(C(C)CO)C(=O)[C@]4(C)C2C(=O)O1 (stereo partly specified) 0.281
C=CC[C@]1(C(=O)N2CCCCC2)N=C(c2ccc(OCCCO)cc2)O[C@H]1c1ccccc1CN=[N+]=[N-] 1.08
COc1ccc([Si](C)(C)[C@H]2[C@H](CC(=O)N3CCC[C@H]3CO)O[C@@]3(C(=O)N(Cc4ccc(N5CCOC5=O)cc4)c4ccccc43)[C@@H]2C)cc1 0.746
Cc1cc(C)c(C(O)C2C=CC3C(=O)N(c4ccccc4)C(=O)C3N2Nc2ccccc2F)c(C)c1 (stereo unspecified) 1.32
CC[C@@H]1O[Si](C(C)C)(C(C)C)c2c1cc(-c1cc(C)c(OC)c(C)c1)nc2-c1ccc(Oc2ccccc2)cc1 0.311
O[C@@H](Cc1ccccc1)[C@@H](/C=C/C1CC1)N(CC#Cc1ccccc1)Cc1ccccc1Br 0.475
COC(=O)C/C=C/C[C@]1(O)C(=O)N(C)c2ccccc21 -1.87
C=CC[C@@]1(C(=O)NCCCOC)N=C(c2ccc(OCCCO)cc2)O[C@@H]1c1ccccc1N=[N+]=[N-] 2.16
COC(=O)[C@@H]1N=C(c2ccc(OCCCO)cc2)O[C@@H]1C 0.448
CCCC=C(CCC)[C@@H](NC(=O)c1cccs1)c1ccc(C(=O)OC)cc1 -1.27
